HT1080NT lethal – kills 2HG-producing HT-1080-NT fibrosarcoma cells; HT-1080-NT fibrosarcoma viability, CellTiter-Glo ATP luminescence, 48 h; Potency, µM (top dose mostly 46.1 µM), for inactives: top-dose activity, negative = less viability, actives largely listed as cytotoxic; hit rate 1.6% among 360,000; AID 686970;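 further: NT is the 2HG producing partner of a matched IDH1 knockdown line; potency means the concentration at half of the fitted maximal effect; 0% = DMSO-treated cells and -100% = media-only wells without cells; nearly all actives have a fitted effect of over 55% in size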
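Fibrosarcoma NT cells, 750 per well in 5% FBS RPMI, were exposed to compound for 48 hours. Viability: CellTiter-Glo luminescence.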
HT1080 IDH1KD tx – HT-1080 IDH1 knockdown cell toxicity (counter line) | HT-1080 IDH1 knockdown viability, ATP luminescence, 48 h | Potency, µM (top dose mostly 46.1 µM), for inactives: top-dose activity, negative = toxicity, hits mostly cytotoxic | hit rate 2% among 360,000;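 further: potency means the concentration at half of the fitted maximal effect; 0% = DMSO wells and -100% = cell-free medium wells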
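% activity derives from luminescence (CellTiter-Glo), normalised to DMSO and no-cell wells. HT-1080-IDH1KD cells, 750/well, had 48 h compound exposure at 37 °C.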
IL-1B inflam inh – inhibitors of inflammasome signaling (IL-1 beta secretion) | THP-1 LPS/ATP IL-1B secretion, AlphaLISA, 16 h; active compounds read low | activity change, % at 57.5 µM | hit rate 4.7% among 360,000; in the data active means activity change below about -50%; inconclusive means mostly about -30% to -49%
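THP-1 cells pretreated 1 hr with compounds (up to 57.5 uM final), then stimulated with LPS (250 ng/mL final) plus ATP (1.25 mM final); secreted IL-1B measured by AlphaLISA after 16 hr, decreased signal indicating inhibition.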
TDP1 cell noCPT – qHTS for Inhibitors of human tyrosyl-DNA phosphodiesterase 1 (TDP1): qHTS in cells in absence of CPT. AID 686978, 2013. Potency, µM (series often up to 46.2 µM), without a hit: at the top dose activity change, negative = growth inhibition, hits mostly inhibitors. hit rate 15% among 420,000. DT40 Tdp1-/- hTDP1 cells, no CPT, ATP luminescence, 48 h; further: potency means the concentration at half of the fitted maximal effect; nearly all actives have a fitted effect of over 55% in size
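Growth kinetics read by CellTiter-Glo luminescence after ≥48 hr at 37 °C. Cells: DT40 Tdp1-/- stably carrying human TDP1, 400 per well, compound exposure in the absence of CPT (DMSO vehicle).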
TDP1 cell CPT – DT40-hTDP1 cell growth loss with CPT. Potency, µM (highest dose often 46.2 µM), for inactives: at the highest dose activity change, negative = growth inhibition, actives largely listed as inhibitors. hit rate 12% among 420,000. chicken DT40 Tdp1-/-;hTDP1 cells + 20 nM CPT, ATP luminescence, 48 h; further: potency means the concentration at half of the fitted maximal effect; nearly all actives have a fitted effect of over 55% in size
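Chicken DT40 Tdp1-/- cells stably complemented with human TDP1 were seeded at 400 cells/well in medium containing 20 nM camptothecin, exposed to pin-transferred compounds, and grown at 37 °C for at least 48 hr. Viability was read as ATP luminescence.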
ELG1 repair inh – inhibitors of ELG1-dependent DNA repair in HEK293T cells | hit rate 2.3% among 330,000 | HEK293T ELG1-luciferase reporter, luminescence, 16 h; DNA damage induced by 5-fluorouridine | Potency, µM (doses to about 46.1 µM), without a hit: at the top dose activity change, negative = inhibition, usual class: inhibitors; further: potency means the concentration at half of the fitted maximal effect; nearly all actives have a fitted effect of over 55% in size
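5-Fluorouridine DNA damage + compound/DMSO, 2,000 cells/well, 16 h, 37 °C/5% CO2. ONE-Glo, 30 min RT, luminescence. Readout = decrease in reporter signal.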
The depositor's hits bear a star; u = inconclusive; x = no result given; [ ] = dose if it differs, or a comment. Most compounds without a hit are left out; they make up all but 19% or so of the library. Unless noted, the call rests on the fitted dose curve; in most records, active means well fitted curve in the direction sought with a large enough effect; inconclusive means small, poorly fitted or top-dose-only effect, or another doubt; inactive means no such curve, though single readings can be large; an effect the other way counts as inactive or inconclusive. Unless noted, on the % scale 0 is the no-effect control and ±100 the full control effect.

SMILES | HT1080NT lethal | HT1080 IDH1KD tx | IL-1B inflam inh | TDP1 cell noCPT | TDP1 cell CPT | ELG1 repair inh
CC(C)(C)C(C(=O)NCc1ccccc1)N1CCN(C(=O)C2CCCO2)CC1 (centres undefined) | 22.5% | 24.5% | 0.0 | 3.9% | -4.5% | x
O=c1c(-c2ccccc2)nc2cnc(N3CCOCC3)nc2n1CCc1ccccc1 | x | x | x | 16.5% | 12.8% | x
COc1ccc(NC(=O)C(NS(=O)(=O)c2cccc3nsnc23)C(C)C)cc1 (centres undefined) | x | x | x | -13.4% | 9.4% | x
COc1ccc(-c2noc(Cn3c(=O)c4ccccc4n(CC(=O)Nc4cccc(C(F)(F)F)c4)c3=O)n2)cc1 | x | x | x | 16.4µM* | u | x
CCN(CC)C(=O)CN1C(=O)/C(=C/c2ccccc2)SC1=S | -0.2% | -1.7% | -62.1* | 14.6µM* | 18.4µM* | 7.3%
C[C@H](NC(=O)CCCOc1ccc(Cl)cc1Cl)c1nnc2ccccn12 | 0.2% | -1.8% | 16.6 | 2.0% | -21.6% | u
COC(=O)c1sc(NC(=O)COc2ccccc2)nc1C | 4.3% | 11.1% | -25.8 | -28.3% | 1.6% | u
Cc1c(C(=O)N(C)c2cccc(C(F)(F)F)c2)sc2nc3n(c(=O)c12)CCCCC3 | x | x | x | 14.6µM* | u | x
O=C(CNC1CCCCC1)Nc1cccc(C(F)(F)F)c1 | u | -10.6% | -77.3* | -1.9% | -1.4% | -7.2%
CCC[C@@H](CN1CCC[C@H]1CN1C(N)=NC[C@H]1C(C)C)N1C[C@@H]([C@H](C)CC)N(CCCC2CCCC2)C1=N | -0.1% | 1.8% | -17.9 | u | u | 15.1%
O=C1CN(C(=O)COc2c(F)c(F)cc(F)c2F)c2ccccc2N1 | -5.4% | -4.8% | 39.8 | 9.7% | -1.1% | 28.0%
O=C(Nc1ccccc1)NN(C(=O)CCl)c1ccccc1 | 7.31µM* | 4.61µM* | -96.1* | 3.26µM* | 3.26µM* | 23.1µM*
COc1ccccc1NCc1cccn1-c1nnc(N2CCOCC2)s1 | x | x | x | -23.8% | -22.1% | x
CCN(C(=O)c1cn(CC)c(=O)c2cc(OC)c(OC)cc12)c1ccccc1F | x | x | x | 20.6µM* | -27.7% | x
C[C@H](NC(=O)c1ncn2c1C(=O)NC[C@@H]2C)C(=O)OC(C)(C)C | 3.2% | 2.3% | -9.2 | 8.6% | 3.7% | x
CCOc1ccc(NS(=O)(=O)c2cc(NC(=O)c3cccc(C)c3)ccc2Cl)cc1 | u | 25.9µM* | u | u | 16.4µM* | u
CCc1nnc2n1N(C(C)=O)C(c1ccc(C(C)(C)C)cc1)=C(C(C)=O)S2 | x | x | x | 11.6µM* | 8.2µM* | x
CCOC(=O)C(C)(C)Sc1ncnc2nc[nH]c12 | 4.6% | -0.6% | -20.0 | -9.7% | u | -12.4%
Cc1ccc(-n2c(SCc3nc(-c4ccc(Cl)cc4)no3)nnc2-c2ccncc2)cc1 | x | x | x | 16.4µM* | 14.6µM* | x
COc1ccc(-c2cc(NC=O)c3ncc(-c4cccc(C(F)(F)F)c4)n3c2)cc1OC | u | 20.6µM* | -63.0* | 20.6µM* | 23.1µM* | x
CCCCCc1ccc(S(=O)(=O)NCCc2ccncc2)cc1 | -14.8% | u | u | 16.4µM* | 20.6µM* | u
Fc1ccccc1OCCn1c(=S)[nH]c2ccccc21 | -26.9% | -18.6% | 5.1 | -14.7% | 12.1% | 14.5%
Cc1cccc(-c2sc(Nc3ccccc3)n[n+]2-c2ccc(F)cc2)c1 | -17.3% | -29.1% | 11.9 | 9.2µM* | 7.31µM* | -8.2%
Cc1ccc(S(=O)(=O)N2CCN(S(C)(=O)=O)C2C)cc1 (centres undefined) | -9.1% | -13.6% | 6.6 | -13.3% | -9.5% | 6.2%
COc1ccc(CCNc2cc(-c3ccccc3)nc3ncnn23)cc1 | 0.0% | -13.2% | -0.3 | u | 23.1µM* | u
SMILES | HT1080NT lethal | HT1080 IDH1KD tx | IL-1B inflam inh | TDP1 cell noCPT | TDP1 cell CPT | ELG1 repair inh
CCOC(=O)C1=C(C)N=c2s/c(=C3/C(=O)Nc4ccccc43)c(=O)n2C1c1ccc(C)cc1 (centres undefined) | -15.9% | -10.7% | 59.5 | 23.1µM* | 25.9µM* | -0.3%
O=C(Cc1ccc(F)cc1)NO | 17.2% | 20.4% | x | -23.7% | -1.3% | x
O=C(Nc1ccc2oc(-c3cccnc3)nc2c1)c1ccc([N+](=O)[O-])o1 | u | u | x | 8.2µM* | 6.51µM* | u
CCCCn1c(=N)n(CC(O)COc2cccc(C)c2)c2ccccc21 (centres undefined) | u | u | -94.3* | 13µM* | 11.6µM* | u
Cc1cccc(NS(=O)(=O)c2ccc(C3CCCCC3)cc2)c1 | u | u | -11.2 | 14.6µM* | 20.6µM* | 0.6%
CC1CC(=O)N(CC(=O)NCc2ccc(F)cc2)c2ccccc2S1(=O)=O (centres undefined) | -0.3% | 9.7% | 4.1 | 0.3% | 10.6% | 0.1%
CSCCC(NS(=O)(=O)c1cccc(C(F)(F)F)c1)C(=O)N(C)Cc1ccc2c(c1)OCCO2 (centres undefined) | -0.1% | -1.0% | -0.8 | u | u | -11.1%

Assay outcomes (PubChem)
